From PubChem BioAssay (NCI)
Compounds without any hit were thinned out: in the full panel of roughly 79,000, 15% have a hit. The source made the active and inactive calls. No stated cut-off is given here; in the data, active means growth inhibition above about 70%; inactive means the rest.

Key:
[1] = NCI Yeast Anticancer Drug Screen. Data for the rad50 strain (AID 155);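 further: 0% = growth of vehicle-only cultures of the same strain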; conditions: S. cerevisiae rad50 strain growth inhibition; at 50.0 µM; stronger effect = higher value
Outline: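 Yeast carrying a defined DNA repair defect were exposed to test compounds, and growth was compared with vehicle-treated controls to give percent inhibition.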

[2] = NCI Yeast Anticancer Drug Screen. Data for the mec2-1 strain (AID 157); conditions: S. cerevisiae mec2-1 strain, at 50.0 µM, stronger effect = higher value
Outline: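 Each compound was tested on mec2-1 yeast, a strain altered in DNA damage repair or cell cycle control. Growth inhibition is reported relative to vehicle.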

[3] = NCI Yeast Anticancer Drug Screen. Data for the sgs1 mgt1 strain (AID 161);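 further: 0% = growth of cultures given vehicle only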; conditions: S. cerevisiae sgs1 mgt1 strain, at 50.0 µM, stronger effect = higher value
Outline: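 Read-out: growth inhibition vs vehicle controls. Cells: mutant yeast strain deficient in DNA damage repair.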

[4] = NCI Yeast Anticancer Drug Screen. Data for the cln2 rad14 strain (AID 165);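 further: 0% = growth equal to vehicle treated cultures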; conditions: S. cerevisiae cln2 rad14 strain, at 50.0 µM, stronger effect = higher value
Outline: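 Test compounds were added to cln2 rad14 yeast cultures; inhibition of growth was then determined by comparison with vehicle treatment.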

[5] = NCI Yeast Anticancer Drug Screen. Data for the bub3 strain (AID 167); conditions: S. cerevisiae bub3 mutant strain, at 50.0 µM, stronger effect = higher value
Outline: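 Compounds were applied to a genetically altered yeast strain carrying a cell-cycle control defect. Growth inhibition was scored against vehicle-treated controls.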

[6] = NCI Yeast Anticancer Drug Screen. Data for the mlh1 rad18 strain (AID 175); conditions: S. cerevisiae mlh1 rad18 strain growth inhibition; at 50.0 µM; stronger effect = higher value
Outline: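 Inhibition values reflect reduced growth of mutant yeast versus vehicle-treated controls following compound exposure; the mutations affect DNA damage repair.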

Measured: growth inhibition

CCCCCCCCCSCP(=O)(OCC)OCC
active: [1] 99.5% | [2] 99.8% | [3] 99.7% | [4] 98.9% | [5] 99.5% | [6] 99.7%

O=[N+]([O-])c1ccc(CI)cc1
inactive: [1] 5.65% | [2] 34.2% | [3] 36.6% | [4] -3.55% | [5] 13.4% | [6] 23.3%

Nc1ccc2c(c1)Cc1cc(N)ccc1-2
inactive: [1] 60.2% | [2] 15.3% | [3] 57% | [4] -3.75% | [5] 37% | [6] 12.1%

COc1cc2c3c(c1OC)Oc1ccc(cc1)CC1c4c(cc(OC)c(OC)c4Oc4ccc(cc4)CC3N(C)CC2)CCN1C (configuration not stated)
inactive: [1] 2.75% | [2] 11.9% | [3] -11.3% | [4] -8% | [5] -13.6% | [6] -3.65%

CC1=C(Cl)C=CP(=O)(Oc2ccccc2)C1 (configuration not stated)
inactive: [1] 19.5% | [2] -14.4% | [3] -12.2% | [4] 29.2% | [5] -5.6% | [6] -8.15%

OC(c1ccc2ccccc2n1)C1CCCCN1 (configuration not stated)
inactive: [1] 14.2% | [2] -6.45% | [3] 7.05% | [4] -8.15% | [5] -1.7% | [6] 11.1%

CN(C)C(=O)O/N=C(\c1ccccc1)C(F)(F)F
inactive: [1] 35.7% | [2] -0.15% | [3] 20.5% | [4] 15.4% | [5] 20.7% | [6] 30.6%

O=C(COc1ccc(Cl)cc1)Nc1ccc(Cl)cc1C(=O)c1ccccc1
inactive: [1] -15.8% | [2] -8.9% | [3] 17.3% | [4] 18.8% | [5] 1.1% | [6] -18.4%

CN(C)C(=S)Oc1cc(Cl)c(S(=O)(=O)F)cc1Cl
active: [1] 99.5% | [2] 98.8% | [3] 99.2% | [4] 95.8% | [5] 99.2% | [6] 99%

Oc1ccccc1C=NCCN=Cc1ccccc1O.[Zn+2]
inactive: [1] -29.2% | [2] -2.2% | [3] -25.1% | [4] -53.8% | [5] -7.8% | [6] -17.9%

O=[As](c1ccccc1)(c1ccccc1)c1ccc(Br)cc1
inactive: [1] 31.1% | [2] 1.25% | [3] 12.2% | [4] 5.1% | [5] 6.2% | [6] 4.7%

NC(N)=NC(N)=Nc1ccc(Cl)cc1
inactive: [1] 0.9% | [2] -2.65% | [3] 3.45% | [4] 2.8% | [5] -1.9% | [6] -1.55%

Cc1cc(S(=O)(=O)F)ccc1NC(=O)NCc1ccc([N+](=O)[O-])cc1
inactive: [1] 2.75% | [2] 15.7% | [3] 24.1% | [4] -1.95% | [5] 18.1% | [6] 10.1%

Cc1ccc(NC(=O)c2cc3ccccc3cc2O)c(C)c1
inactive: [1] 17.1% | [2] -16.1% | [3] 20.7% | [4] 8.75% | [5] 17.9% | [6] 21.8%

CCCC(NC(=O)CCl)C(=O)O (configuration not stated)
inactive: [1] -13.1% | [2] -18.1% | [3] -11.4% | [4] -73.8% | [5] 0.65% | [6] -8.25%

O=[N+]([O-])C1CCC(O)C([N+](=O)[O-])C1 (configuration not stated) (tested in a mixture with another compound)
active: [1] 71.8% | [3] 93.7% | [6] 86.8%
inactive: [2] 37.7% | [4] 69.3% | [5] 13.6%

C1CCN2COCC2C1 (configuration not stated)
inactive: [1] -16.2% | [2] -16.9% | [3] -38.5% | [4] 0.7% | [5] -17.2% | [6] 22.4%

C=C[Se](=C(C#N)C#N)c1ccccc1 (configuration not stated)
inactive: [1] -3.35% | [2] 28% | [3] 5.75% | [4] 4.35% | [5] -16.4% | [6] 0.7%

CN(C)NP(=O)(c1ccccc1)c1ccccc1
inactive: [1] 0.05% | [2] -3.05% | [3] -4.45% | [4] -10.5% | [5] 7.75% | [6] -2.9%

Oc1ccccc1C=NC1CCCCC1.Oc1ccccc1C=NC1CCCCC1.[Ni+2]
inactive: [1] 38.6% | [2] -9.25% | [3] 28.6% | [4] -40.8% | [5] -0.1% | [6] -15.4%

COC(=O)C1(F)C(=O)NC(=O)NC1O (configuration not stated)
inactive: [1] -4.6% | [2] -2.75% | [3] 3.5% | [4] 14.7% | [5] 0.85% | [6] 2.25%

O=[N+]([O-])c1ccc(OCCOCCOc2ccc(S(=O)(=O)F)cc2)c(Cl)c1
inactive: [1] 56.2% | [2] 15.4% | [3] 21.8% | [4] 29.6% | [5] 45.4% | [6] 56.5%

OC1(c2ccccc2)C2CCN(CC2)C1CN1CCOCC1 (configuration not stated)
inactive: [1] -23.6% | [2] -30.7% | [3] -20.6% | [4] 4.05% | [5] 13.3% | [6] 7.95%

CC1OCN2CCCCC12 (configuration not stated)
inactive: [1] -25.9% | [2] -12.7% | [3] -33.4% | [4] -7.85% | [5] -25.1% | [6] -27.1%

Nc1cc(S(=O)(=O)O)cc2cc(S(=O)(=O)O)c(N=Nc3ccc([As]=O)cc3)c(O)c12 (configuration not stated)
inactive: [1] -11.1% | [2] 15.3% | [3] -9.3% | [4] -4.55% | [5] 6.05% | [6] -5.3%

CC(C)CN(CC(C)C)[N+](=O)[O-]
inactive: [1] -6.25% | [2] 1.45% | [3] -17.8% | [4] 4.05% | [5] 6.05% | [6] -12.7%

COc1nc(N2CCNCC2)nc2c1CCCC2
inactive: [1] 4.85% | [2] -10.7% | [3] -21.1% | [4] 17.8% | [5] -0.75% | [6] -0.45%

COP(=O)(Cc1ccc(/C=C/C#N)o1)OC
inactive: [1] -12.2% | [2] -3.1% | [3] -38.8% | [4] -22.1% | [5] 18.2% | [6] -10.2%

CCCOP1(=O)C=C(O)C(Cl)=C(C)C1 (configuration not stated)
inactive: [1] -32.5% | [2] -15.4% | [3] -42.8% | [4] -12.8% | [5] -19.4% | [6] -46.8%

O=C(Oc1cc(Cl)c(S(=O)(=O)F)cc1Cl)c1ccc([N+](=O)[O-])cc1
inactive: [4] 64.8%
active: [1] 78.2% | [2] 86% | [3] 90.2% | [5] 73.5% | [6] 89.9%

COc1cccc(/C=N/[N-]C(=O)c2ccncc2)c1[O-].[Mn+2].[OH3+]
inactive: [1] 9.15% | [2] 12.5% | [3] 7.35% | [4] 9.95% | [5] 4.7% | [6] 20.6%

NC(CCC(=O)NC(CSc1ccc([N+](=O)[O-])cc1[N+](=O)[O-])C(=O)NCC(=O)O)C(=O)O (configuration not stated)
inactive: [1] 0.05% | [2] -4.75% | [3] 12.2% | [4] 8.7% | [5] 3.2% | [6] -11.1%

COc1ccc2c(c1O)[C@@]13CCCC=C1[C@@H](C2)[N+](C)(C)CC3
inactive: [1] 22.4% | [2] 13.7% | [3] -19.9% | [4] 15.8% | [5] -1.35% | [6] -29.6%

CC(=O)OC1OC(CS[As](C)C)C(OC(C)=O)C(OC(C)=O)C1OC(C)=O (configuration not stated)
inactive: [1] 58.6% | [2] -3.05% | [3] 54.8% | [4] 28.7% | [5] 17.6% | [6] 52.5%

COc1cc(C2c3cc4c(cc3OC(C)(O)C2C)OCO4)cc(OC)c1OC (configuration not stated)
inactive: [1] 8.8% | [2] -1.15% | [3] 9.85% | [4] -25.4% | [5] -16.9% | [6] 15.2%

O=C1C2CC(CN3CCCCC23)C2CCCCN12 (configuration not stated)
inactive: [1] -4.55% | [2] -24.1% | [3] 18.9% | [4] 8.35% | [5] -4.15% | [6] -24.2%

CCC1C(=O)OCC1Cc1cncn1C (configuration not stated)
inactive: [1] -11.3% | [2] -8.4% | [3] -17.9% | [4] 0.55% | [5] -9.95% | [6] -17.9%

NCCc1ccccc1
inactive: [1] 0.15% | [2] -20.6% | [3] 1.5% | [4] -17.4% | [5] -18.3% | [6] -9.9%

O=c1c2ccccc2nc(-c2ccccc2Cl)n1-c1nnc(C(F)(F)F)s1
inactive: [1] -13.8% | [2] -13.1% | [3] 18.3% | [4] 6.15% | [5] -13.2% | [6] -6.5%

COc1cc2c(cc1OC)C13CCN4CC5=CCOC6CC(=O)N2C1C6C5CC43O (configuration not stated)
inactive: [1] -13.9% | [2] -30.9% | [3] -8.05% | [4] 8.55% | [5] -4.2% | [6] -47.4%

O=C=Nc1ccc(Br)cc1
inactive: [1] 25.6% | [2] 11.6% | [3] 15.8% | [4] -17.2% | [5] 23.9% | [6] 29.4%

CCOP(=O)(OCC)C(O)c1ccc(Cl)cc1 (configuration not stated)
inactive: [1] -5.1% | [2] -13.8% | [3] -0.6% | [4] -9.35% | [5] 22.3% | [6] -11.3%
